Assay [1] can be described thus: qHTS assay for measurement of the activity of small molecule inhibitors on Zika virus induced Caspase-3 activity in human astrocytoma cells (AID 1224859). Put shortly: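 A cell-based luminescent caspase-3/7 assay used SNB-19 cells infected with ZIKV (2 FFU/cell) for 6 h following 1 h compound pretreatment.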
For orientation: In qHTS, concentration-response curves come from the screen itself.

The nature of assay [2]: Natriuretic polypeptide receptor (hNpr1) antagonism - Pilot counterscreen GloSensor control cell line (AID 1347045; calls by dose curve; note: series mostly up to about 38 µM). The method, boiled down:
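HEK293 cGMP-sensor cells; 2% GloSensor reagent 2 h RT; LOPAC compounds in 1:5 titrations 30-50 min; 50 uM SNP 20 min; luminescence pre-read and post-read.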
A general note: A counterscreen serves to expose hits that act by an unwanted route or on another target.

Assay [3] deals with Atrial natriuretic peptide receptor 1 (Homo sapiens) (UniProt P16066). Briefly: Natriuretic polypeptide receptor (hNpr1) antagonism - Pilot screen (AID 1347049; calls by dose curve;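 note: HEK293 cells with hNpr1 and GloSensor cGMP luciferase stimulated by 0.1 nM hNppA; agonist-evoked cGMP luminescence read 20 min after hNppA addition; series mostly up to about 58 µM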). Put shortly:
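Cells expressing receptor plus cGMP biosensor are seeded and incubated overnight at 37C, then loaded with GloSensor reagent (2% final) at room temperature for 2 h. Library compounds go on for 30 min. A pre-read precedes agonist (hNppA, 0.1 nM final) and a 20-min readout.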

The target in assay [4] is Atrial natriuretic peptide receptor 2 (Homo sapiens) (UniProt P20594). Briefly: Natriuretic polypeptide receptor (hNpr2) antagonism - Pilot subtype selectivity assay (AID 1347050; calls by dose curve). Put shortly: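 Read-out: GloSensor luminescence (CCD imager), baseline vs post-stimulation. HEK293 cells expressing hNpr2; compounds pre-incubated 30-50 min at ambient temperature; hNppC 1 nM final, 20 min.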

The nature of assay [5]: NS1 protein of Zika virus - qHTS assay to identify small molecule inhibitors in human HEK 293 cells (AID 1347053). Note: series mostly up to about 46 µM; nearly all actives have a fitted effect of over 55% in size. The method, boiled down: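 Read-out is a two-antibody TR-FRET for ZIKV NS1, normalized between uninfected cells and infected cells. Compound added 1 h before MR766 infection at MOI 0.5; human HEK 293 cells incubated 24 h, 37 C.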
Assay [6] addresses T1, Tyrosine-protein phosphatase non-receptor type substrate 1 (Homo sapiens) + Leukocyte surface antigen CD47 (Homo sapiens) (UniProt P78324+Q08722). Description: CD47-SIRPalpha protein protein interaction - LANCE assay qHTS validation (AID 1347057; active = well fitted curve in the direction sought with a large enough effect in the signal ratio, with a control signal flat, not every such curve was filed as active; the % refers to the signal ratio; note: series mostly up to about 38 µM). Put shortly:
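Inhibition of soluble CD47/SIRPalpha ectodomain association by titrated compounds, measured as 665/615 nm time-resolved FRET ratio after sequential 30 min room-temperature incubations.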

Assay [7] concerns the target T1, Tyrosine-protein phosphatase non-receptor type substrate 1 (Homo sapiens) + Leukocyte surface antigen CD47 (Homo sapiens). Briefly: CD47-SIRPalpha protein protein interaction - HTRF assay qHTS validation (AID 1347058; active = well fitted curve in the direction sought with a large enough effect in the signal ratio, not every such curve was filed as active; the % refers to the signal ratio; note: series mostly up to about 38 µM). Put shortly:
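Soluble extracellular domains (6His-CD47, Avi-tag-biotinylated SIRPalpha) in PBS pH 7.4 with 0.05% IGEPAL CA-630. Compounds were preincubated 30 min at RT with CD47 and anti-His-Eu, then SIRPalpha and SAV-XL665 were added. TR-FRET 665/615 ratio.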
(In TR-FRET formats the signal depends on donor and acceptor labels being close together.)

For assay [8] the target is unchanged. Description: CD47-SIRPalpha protein protein interaction - Alpha assay qHTS validation (AID 1347059).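 Note: bead proximity luminescence from CD47 binding SIRPalpha after compound preincubation with SIRPalpha.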 Put shortly: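 In PBS (pH 7.4) with 0.05% IGEPAL CA-630, compound is preincubated with biotin-Avi-SIRPalpha ectodomain before His-CD47 ectodomain and affinity beads are added. Light-protected room-temperature incubations; AlphaScreen readout.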
The target of assay [9] is Parathyroid hormone/parathyroid hormone-related peptide receptor (Homo sapiens) (UniProt Q03431). Description: qHTS for PTHR1 Agonists: Optimization Screen against the NCGC LOPAC library (AID 1347079).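 Note: GloSensor cAMP luminescence in HEK-293 GP2 cells expressing human PTHR1 with IBMX.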 Note: potency is the fitted concentration of half-maximal effect. The method, boiled down: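 Signal increase flags agonism. GP2 cells, derived from HEK-293, express human PTHR1 and a GloSensor cAMP construct.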
Assay [10] in a line: P-glycoprotein substrates identified in KB-8-5-11 adenocarcinoma cell line, qHTS therapeutic library screen (AID 1346987). Note: series mostly up to about 44 µM; nearly all actives have a fitted effect of over 65% in size. Put shortly: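 In this qHTS, P-gp-rich KB-8-5-11 cells received library compounds across a concentration range. Viability was quantified by luminescence after 72 h at 37 degree C.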
A short description of assay [11]: qHTS of pediatric cancer cell lines to identify multiple opportunities for drug repurposing: Primary screen for DAOY cells (AID 1347090). Note: nearly all actives have a fitted effect of over 55% in size. Note: potency is the fitted concentration of half-maximal effect. Put shortly: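 Eight- or eleven-point concentration series, 48 h treatment at 37 degrees C in growth media; readout CellTiter-Glo luminescence. Potency and efficacy were taken from the concentration-response curves.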
The nature of assay [12]: qHTS of pediatric cancer cell lines to identify multiple opportunities for drug repurposing: Primary screen for TC32 cells (AID 1347089). Note: nearly all actives have a fitted effect of over 60% in size. Put shortly:
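TC32 cells, 500-1,000/well in growth medium, compound-treated 48 h at 37 °C; viability from CellTiter-Glo luminescence. Primary screen: MIPE 11-point (0.78 nM–46 µM final), NPC 8-point (0.59 nM–46 µM final); confirmatory at 11-point dilutions.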

Records with an inconclusive call do not appear. Activity calls are given as the source filed them. Unless noted, calls come from the whole dose curve; as a rule, active = well fitted curve in the direction sought with a large enough effect; inconclusive = small, poorly fitted or top-dose-only effect, or another doubt; inactive = no such curve, though single readings can be large; an effect the other way counts as inactive or inconclusive.

Sequence of Atrial natriuretic peptide receptor 1 (Homo sapiens) (P16066 whole entry, looked up): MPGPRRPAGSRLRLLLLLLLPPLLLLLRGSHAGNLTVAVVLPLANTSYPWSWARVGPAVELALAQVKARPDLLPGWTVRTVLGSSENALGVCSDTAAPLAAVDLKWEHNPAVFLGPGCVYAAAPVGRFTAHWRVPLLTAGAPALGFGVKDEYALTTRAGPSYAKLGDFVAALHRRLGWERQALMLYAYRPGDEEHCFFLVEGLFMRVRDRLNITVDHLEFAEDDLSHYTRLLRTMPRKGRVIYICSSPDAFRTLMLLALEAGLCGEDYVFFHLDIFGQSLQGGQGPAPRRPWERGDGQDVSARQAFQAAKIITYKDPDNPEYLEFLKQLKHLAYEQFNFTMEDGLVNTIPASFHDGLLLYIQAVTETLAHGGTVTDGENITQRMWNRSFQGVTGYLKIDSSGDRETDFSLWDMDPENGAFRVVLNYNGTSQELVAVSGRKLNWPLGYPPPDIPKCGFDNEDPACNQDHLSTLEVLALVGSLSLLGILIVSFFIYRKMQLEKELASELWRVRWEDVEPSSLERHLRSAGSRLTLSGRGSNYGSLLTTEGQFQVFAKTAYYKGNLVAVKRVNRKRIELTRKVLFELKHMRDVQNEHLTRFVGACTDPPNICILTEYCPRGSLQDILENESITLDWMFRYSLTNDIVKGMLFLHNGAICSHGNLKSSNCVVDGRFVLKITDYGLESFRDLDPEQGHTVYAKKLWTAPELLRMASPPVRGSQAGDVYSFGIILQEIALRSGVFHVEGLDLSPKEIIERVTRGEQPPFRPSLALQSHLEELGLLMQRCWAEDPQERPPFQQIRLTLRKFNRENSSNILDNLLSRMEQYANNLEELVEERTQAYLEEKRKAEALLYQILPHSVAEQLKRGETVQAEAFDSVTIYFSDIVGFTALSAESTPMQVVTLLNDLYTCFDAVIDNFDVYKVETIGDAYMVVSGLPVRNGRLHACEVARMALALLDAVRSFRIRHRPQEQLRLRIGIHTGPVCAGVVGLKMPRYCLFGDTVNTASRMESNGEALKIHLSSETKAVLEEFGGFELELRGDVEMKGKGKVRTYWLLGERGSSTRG
Sequence of Atrial natriuretic peptide receptor 2 (Homo sapiens) (P20594 whole entry, looked up): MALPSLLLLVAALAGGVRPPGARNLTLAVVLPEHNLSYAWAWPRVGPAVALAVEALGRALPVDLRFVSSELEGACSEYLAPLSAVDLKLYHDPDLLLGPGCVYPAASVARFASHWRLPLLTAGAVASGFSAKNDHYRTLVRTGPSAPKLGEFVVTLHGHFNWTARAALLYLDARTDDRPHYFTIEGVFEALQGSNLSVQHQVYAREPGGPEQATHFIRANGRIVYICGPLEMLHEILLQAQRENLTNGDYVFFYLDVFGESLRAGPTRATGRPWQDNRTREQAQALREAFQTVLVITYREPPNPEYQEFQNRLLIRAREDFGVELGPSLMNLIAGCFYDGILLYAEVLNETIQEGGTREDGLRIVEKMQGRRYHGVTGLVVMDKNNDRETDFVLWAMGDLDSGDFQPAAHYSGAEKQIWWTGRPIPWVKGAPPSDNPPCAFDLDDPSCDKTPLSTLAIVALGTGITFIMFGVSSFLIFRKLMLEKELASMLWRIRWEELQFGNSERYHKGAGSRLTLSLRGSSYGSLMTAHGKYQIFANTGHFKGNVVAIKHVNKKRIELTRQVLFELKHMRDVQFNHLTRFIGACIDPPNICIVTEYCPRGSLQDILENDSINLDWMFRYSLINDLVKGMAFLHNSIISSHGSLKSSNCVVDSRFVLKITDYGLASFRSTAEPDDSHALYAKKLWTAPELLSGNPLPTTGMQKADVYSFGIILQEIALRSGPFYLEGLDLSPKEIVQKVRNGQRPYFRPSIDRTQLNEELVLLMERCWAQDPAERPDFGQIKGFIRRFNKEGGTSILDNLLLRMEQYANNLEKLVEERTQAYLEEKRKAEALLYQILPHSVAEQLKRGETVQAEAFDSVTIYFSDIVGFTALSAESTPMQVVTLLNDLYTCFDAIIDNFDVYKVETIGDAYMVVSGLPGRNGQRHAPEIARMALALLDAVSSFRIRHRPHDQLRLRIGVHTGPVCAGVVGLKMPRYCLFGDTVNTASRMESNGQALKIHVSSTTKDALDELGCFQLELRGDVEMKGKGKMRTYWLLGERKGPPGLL
Sequence of Parathyroid hormone/parathyroid hormone-related peptide receptor (Homo sapiens) (Q03431 whole entry, looked up): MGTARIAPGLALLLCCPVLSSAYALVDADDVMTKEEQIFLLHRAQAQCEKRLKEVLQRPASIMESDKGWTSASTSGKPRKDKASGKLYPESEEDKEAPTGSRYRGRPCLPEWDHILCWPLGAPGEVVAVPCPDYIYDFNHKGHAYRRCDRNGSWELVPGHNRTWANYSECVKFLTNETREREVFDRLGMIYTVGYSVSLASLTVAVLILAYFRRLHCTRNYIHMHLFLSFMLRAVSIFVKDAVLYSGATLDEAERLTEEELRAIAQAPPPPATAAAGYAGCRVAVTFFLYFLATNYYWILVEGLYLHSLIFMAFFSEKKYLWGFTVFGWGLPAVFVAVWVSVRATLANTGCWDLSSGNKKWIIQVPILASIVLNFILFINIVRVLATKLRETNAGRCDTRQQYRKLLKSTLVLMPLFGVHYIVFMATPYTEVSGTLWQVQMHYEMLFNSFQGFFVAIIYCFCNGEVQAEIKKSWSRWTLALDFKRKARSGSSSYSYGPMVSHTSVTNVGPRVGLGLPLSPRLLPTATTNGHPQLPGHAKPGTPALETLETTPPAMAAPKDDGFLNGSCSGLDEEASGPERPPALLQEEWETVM
T1 sequence (P78324 whole entry, looked up, the tested form may be a part): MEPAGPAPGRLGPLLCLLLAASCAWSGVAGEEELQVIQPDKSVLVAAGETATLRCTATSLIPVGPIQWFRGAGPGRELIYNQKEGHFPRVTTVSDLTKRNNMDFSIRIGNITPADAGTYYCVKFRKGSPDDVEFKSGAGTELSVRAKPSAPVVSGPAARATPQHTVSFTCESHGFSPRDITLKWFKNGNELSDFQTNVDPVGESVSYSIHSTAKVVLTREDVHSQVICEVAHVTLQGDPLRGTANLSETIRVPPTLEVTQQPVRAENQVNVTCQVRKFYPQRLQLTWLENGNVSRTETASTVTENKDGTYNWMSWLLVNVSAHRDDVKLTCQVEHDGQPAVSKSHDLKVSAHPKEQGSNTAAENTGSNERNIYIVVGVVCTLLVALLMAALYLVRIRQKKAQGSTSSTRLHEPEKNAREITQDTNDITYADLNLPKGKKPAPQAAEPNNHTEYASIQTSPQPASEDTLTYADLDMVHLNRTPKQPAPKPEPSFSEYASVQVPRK
T1 sequence (Q08722 whole entry, looked up, the tested form may be a part): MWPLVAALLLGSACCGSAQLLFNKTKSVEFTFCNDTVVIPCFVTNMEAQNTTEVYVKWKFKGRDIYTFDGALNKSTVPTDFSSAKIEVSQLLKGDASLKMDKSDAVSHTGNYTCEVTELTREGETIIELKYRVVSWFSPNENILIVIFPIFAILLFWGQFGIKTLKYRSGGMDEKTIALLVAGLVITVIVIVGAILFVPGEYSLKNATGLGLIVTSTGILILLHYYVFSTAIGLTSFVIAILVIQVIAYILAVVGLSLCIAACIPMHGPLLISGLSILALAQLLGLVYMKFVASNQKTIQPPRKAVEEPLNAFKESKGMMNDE

In the case of `NC(CCCP(=O)(O)O)C(=O)O` (stereo not drawn), the Potency entry in assay [1], in assay [2], in assay [3], in assay [4], in [5] and in assay [6] was “inactive” each time. For the same compound, the Potency entry in assay [8] and in assay [9] was “inactive” throughout. For the same compound, in [7], the outcome was inactive.
On to `S=c1[nH]c2ccccc2s1`, for which the Potency result in assay [1], in assay [10], in [5] and in [11] was “inactive” each time.
In the case of `O=C(O)CC1CC(c2ccccc2)=NO1` (stereo not drawn), the Potency entry in assay [1], in [10], in assay [2] and in assay [4] was “inactive” each time. Moreover, the Potency in assay [9] was 10.6 µM (active).
Consider `Nc1ncnc2c1ncn2[C@@H]1O[C@H](COP(=O)(O)CP(=O)(O)OP(=O)(O)O)[C@@H](O)[C@H]1O`, for which the Potency entry in assay [1], in assay [2], in assay [3], in assay [4], in assay [5] and in [6] was “inactive” in each case. The Potency entry in assay [8] and in assay [9] was “inactive” in each case. Further, the outcome in assay [7] was inactive.
For `C[N+]1(C)CCC(OC(=O)C(c2ccccc2)c2ccccc2)CC1`, the Potency result in [1], in [2], in [3], in assay [4], in assay [5] and in assay [6] was “inactive” each time. The Potency entry in assay [8] and in [9] was “inactive” throughout. In assay [7], the result was inactive.
`O=C(CS)Nc1ccccc1`: the Potency entry in [1], in [10], in assay [5] and in assay [12] was “inactive” throughout.
`Nc1ccc([N+](=O)[O-])cc1O`: the Potency entry in assay [1] and in assay [10] was “inactive” in each case. Moreover, in [11], the Potency was 0.001 µM (active).
As to `CC(=O)SCC[N+](C)(C)C`, the Potency result in assay [1], in assay [2], in assay [3], in assay [4], in [5] and in assay [6] was “inactive” each time. The Potency result in [8] and in assay [9] was “inactive” each time. In assay [7], the outcome was inactive.
For `NC(=O)C1=CN(C2OC(COP(=O)(O)OP(=O)(O)OC[C@H]3O[C@@H](n4cnc5c(N)ncnc54)[C@H](OP(=O)(O)O)[C@@H]3O)C(O)C2O)C=CC1` (stereo partly drawn), the Potency entry in assay [1], in assay [2], in assay [3], in assay [4], in assay [5] and in assay [6] was “inactive” throughout. Besides, the Potency result in [8] was “inactive”. For the same compound, the result in assay [7] was inactive.
`CO/N=C(\C(=O)N[C@@H]1C(=O)N2C(C(=O)O)=C(COC(C)=O)CS[C@H]12)c1csc(N)n1`: the Potency result in assay [1], in [2], in assay [3], in assay [4], in assay [5] and in assay [6] was “inactive” in each case. Further, the Potency result in [8] and in assay [9] was “inactive” throughout. Moreover, the outcome in assay [7] was inactive.
In the case of `Oc1ccc(C2CNCc3sccc32)cc1O` (stereo not drawn), the Potency entry in assay [1], in assay [2], in assay [3], in assay [4], in assay [5] and in assay [6] was “inactive” throughout. The Potency entry in assay [8] was “inactive”. The result in [7] was inactive.
For `Nc1ccc(O)c([N+](=O)[O-])c1`, the Potency result in assay [1], in assay [10] and in assay [11] was “inactive” each time.
For `O=C(O)c1cc(=O)c2c(Cl)cc(Cl)cc2[nH]1`, the Potency entry in [1], in assay [2], in assay [3], in assay [4], in [5] and in [6] was “inactive” in each case. Moreover, in [8], the Potency result is “inactive”. Also, the result in assay [7] was inactive.

(Values after PubChem BioAssay (NCATS).)
